# Source: PubChem BioAssay AID1626 (SRMLSC, 2009)
# The whole screen tested about 220,000 compounds, of which about 2,000 (0.91%) were called active. Roughly 2% stayed inconclusive and do not appear here. No stated cut-off is given here; in the data, inconclusive means inhibition above about 80% without an active follow-up result; inactive means below that; test concentration not stated here. These entries were drawn from the full list. Entries with a potency or affinity are not part of this list.
# Assay: M. tuberculosis H37Rv growth inhibitors, H37Rv strain (AID 1626);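 further: bacteria incubated seven days before Alamar blue readout; 0% = bacteria only wells and 100% = bacteria with antibiotic wells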
# Settings: stronger effect = higher value, concentration not given here
row,SMILES,inhibition
1,CC(/C=C/c1ccccc1)=N\Nc1nc(-c2ccccc2)cs1,5.57% (inactive)
2,CCCCn1nnc(NC(=O)c2ccc(-c3ccccc3[N+](=O)[O-])o2)n1,9.1% (inactive)
3,CCc1ccc(NS(=O)(=O)c2ccc(OC)c(C)c2)cc1,16.8% (inactive)
4,Cc1nn(C(=O)c2c(-c3ccccc3)noc2C)c(C)c1N=Nc1cc(C(F)(F)F)cc(C(F)(F)F)c1,4.12% (inactive)
5,COC(=O)CNC(=O)C1CCN(c2nc(C)cc(C)n2)CC1,-8.28% (inactive)
6,CCOC(=O)N1c2ccccc2C=CC1OCC (stereo not drawn),-8.15% (inactive)
7,CCOC(=O)CN1C(=O)C(CC)Oc2ccccc21 (stereo not drawn),-1.23% (inactive)
8,O=C(CN1CCN(c2ccccc2Cl)CC1)NC1CCCc2ccccc21 (stereo not drawn),14.2% (inactive)
9,CCCC1(CCC)C(=O)NC(=NCc2ccccc2)NC1=O,-6.66% (inactive)
10,CCCCOc1cccc(-c2nnc(N)s2)c1,37.6% (inactive)
11,CCCCOc1cccc(C(=O)O)c1,-6.88% (inactive)
12,C=CCCCCCCCC(=O)OC,-15.6% (inactive)
13,O=C(CSc1n[nH]c(-c2cccs2)n1)NCc1ccc2c(c1)OCO2,6.67% (inactive)
14,CCOC(=O)Nc1c(C)n(C)n(-c2ccccc2)c1=O,-5.08% (inactive)
15,COC(=O)c1ccccc1NC(=O)CSc1nnc(-c2ccc(C)cc2)o1,6.5% (inactive)
16,Cc1ccc(-c2nnc(-c3ccc(NC(=O)c4ccco4)cc3)o2)cc1,6.39% (inactive)
17,O=C(OCc1nnc(-c2ccccc2)o1)c1ccco1,5.59% (inactive)
18,O=C(OCC#CCSc1nnc(-c2cccc3ccccc23)o1)c1ccco1,64.9% (inactive)
19,Cc1ccc(CN2CCc3c(OCC(=O)Nc4cc(C)ccc4C)cccc3C2=O)cc1,4.57% (inactive)
20,CC1CCCCN1S(=O)(=O)c1ccc(S(=O)(=O)N2CCN(c3ccccc3)CC2)cc1 (stereo not drawn),-4.53% (inactive)
21,O=C(c1ccco1)N1CCN(S(=O)(=O)c2ccc(C3CCCCC3)cc2)CC1,-4.85% (inactive)
22,CCOc1ccc(N2CC(=O)N(c3ccc(OCC)cc3)CC2=O)cc1,-2.5% (inactive)
23,CCOc1ccc(N2C(=O)CNC2=S)cc1,-2.82% (inactive)
24,CCOC(=O)c1cnc2ccc(OCC)cc2c1NCc1cccnc1,10.7% (inactive)
25,CCOC(=O)c1cnc2ccc(OC)cc2c1NCc1ccccc1,20.8% (inactive)

row,SMILES,inhibition
1,CCSc1nnc(NC(=O)C2Cc3ccccc3CN2C(=O)c2ccco2)s1 (stereo not drawn),-9.18% (inactive)
2,COC(=O)CC1COc2ccccc2N1C(=O)c1ccc(OC)cc1 (stereo not drawn),-4.78% (inactive)
3,COc1ccccc1C1C([N+](=O)[O-])=C(N)Oc2c1c(=O)oc1ccccc21 (stereo not drawn),-2.62% (inactive)
4,N#CC1=C(N)NC(SCC(=O)c2ccc(Br)cc2)=C(C#N)C12CCCCC2,79.4% (inactive)
5,N#CC1=C(N)NC(SCC(=O)c2ccc(Cl)cc2)=C(C#N)C12CCCC2,21.4% (inactive)
6,CCN(CC)CCOC(=O)c1ccc(NC(=O)c2cn(-c3ccccc3)nc2-c2cccs2)cc1,31.3% (inactive)
7,Cc1c(CN2CCCCC2C)c(=O)n(-c2ccccc2)n1C (stereo not drawn),-1.26% (inactive)
8,Cc1cc(N2CCN(C)CC2)nc2ccc(NC(=O)c3ccc(Br)o3)cc12,5.2% (inactive)
9,Cc1nc2ccc(NC(=O)N(C)c3ccccc3)cc2s1,76.8% (inactive)
10,Cc1cc(N2CCN(C)CC2)nc2ccc(NC(=O)c3cccnc3Cl)cc12,-11.1% (inactive)
11,CCCC(=O)Nc1nc2ccc(NC(=O)c3ccc(Br)o3)cc2s1,-1.78% (inactive)
12,Cc1nc2ccc(NC(=O)c3ccco3)cc2s1,5.89% (inactive)
13,CCN1CCN(c2cc(C)c3cc(NC(=O)c4cccnc4Cl)ccc3n2)CC1,-2.95% (inactive)
14,CCN1CCN(c2cc(C)c3cc(NC(=O)c4ccc(Br)o4)ccc3n2)CC1,-5.55% (inactive)
15,CNC(=O)Nc1ccc2nc(C)sc2c1,-3.76% (inactive)
16,COC(=O)/C=C1\C(=O)N(c2nc3ccccc3s2)C(=S)N1c1ccc(F)cc1,3.22% (inactive)
17,O=C(N/C(=C\c1ccccc1)C(=O)N1CCN(CCO)CC1)c1ccccc1,-6.53% (inactive)
18,Cn1cc(C(=O)NP(=O)(N2CCOCC2)N2CCOCC2)c2ccccc21,4.83% (inactive)
19,CCc1nc(SCc2ccc(C(=O)OC)o2)n[nH]1,1.73% (inactive)
20,COc1cc(C(=O)Nc2ccc(-n3cnnn3)c(C)c2)cc(OC)c1OC,-2.46% (inactive)
21,Cc1ccc2[nH]c(=O)c(CN(Cc3ccco3)S(=O)(=O)c3c(C)ccc4nsnc34)cc2c1,1.42% (inactive)
22,COc1ccc(NC(=O)C/C(C)=N/NC(=O)C(=O)NC(C)C)c(OC)c1,-3.77% (inactive)
23,CCOC(=O)c1ccc(NC(=O)c2cnccn2)cc1,38.2% (inactive)
24,CCCCOC(=O)c1ccc(NC(=O)c2cnccn2)cc1,79.1% (inactive)
25,CCOc1ccc(NC(=O)c2cnccn2)cc1,7.63% (inactive)

row,SMILES,inhibition
1,O=C(O)Cc1ccc(NC(=O)c2cnccn2)cc1,2% (inactive)
2,COCCNc1ccc(-c2nn(C)c(=O)c3ccccc23)cc1[N+](=O)[O-],-0.74% (inactive)
3,CN1CCN(C(=O)c2ccc(N3CCCC3=O)cc2)CC1,-13.8% (inactive)
4,COc1c(C)cccc1C(=O)Nc1ccc(N2CCOCC2)c(Cl)c1,6.42% (inactive)
5,C/C(=N/NC(=O)CNC(=O)CCc1ccccc1)c1ccc(Cl)cc1,-2.99% (inactive)
6,O=C(Oc1ccccc1)c1c(Cl)cccc1P(=O)(O)O,-3.52% (inactive)
7,CCCc1nnc(-c2cc(OC)c(OC)c(OC)c2)o1,0.88% (inactive)
8,Nc1nnc(SCCCC(=O)c2ccc(F)cc2)s1,7.95% (inactive)
9,Nc1nnc(SCCCC(=O)c2ccc(Br)cc2)s1,0.26% (inactive)
10,COc1ccc(CSc2cccc3cccnc23)cc1[N+](=O)[O-],-0.94% (inactive)
11,Cc1c(C(=O)O/N=C(\N)c2ccccn2)cccc1[N+](=O)[O-],-0.03% (inactive)
12,Cc1c(C(=O)Nc2cccc3cccnc23)oc2ccccc12,-1.97% (inactive)
13,O=[N+]([O-])c1ccccc1OCCOCCOc1cccc2cccnc12,-5.36% (inactive)
14,CCc1nc2ccccc2c(C(=O)Oc2cccc3cccnc23)c1C,22.1% (inactive)
15,NC(=O)c1ccc(Oc2cccc3cccnc23)c([N+](=O)[O-])c1,49.5% (inactive)
16,COc1ccccc1NC(=O)N1CCN(c2ccc(F)cc2)CC1,4.69% (inactive)
17,COCCCNC(=S)N1CCC(NC(=O)c2ccco2)CC1,0.03% (inactive)
18,CCCCOC(=O)N/N=C/C=C/c1ccccc1,5.74% (inactive)
19,COc1ccc2[nH]cc(CCNC(=S)NC3CCCC3)c2c1,4.31% (inactive)
20,NNC(=O)c1ccc(Cn2cc(Br)cn2)o1,-4.47% (inactive)
21,CCn1cnc2cc(NCc3cccs3)ccc21,3.06% (inactive)
22,CN(C)C(CNC(=S)Nc1cccc(Cl)c1)c1ccccc1 (stereo not drawn),3.58% (inactive)
23,Nc1cc2c(cc1C(=O)c1cccc(Br)c1)OCCO2,4.56% (inactive)
24,COc1ccc(NC(=O)c2cccc(S(=O)(=O)Nc3ccc(Br)cc3)c2)cn1,7.12% (inactive)
25,O=C(Nc1cccc(S(=O)(=O)Nc2ccc(Cl)cc2)c1)c1ccc[n+]([O-])c1,8.19% (inactive)

row,SMILES,inhibition
1,Cc1ccc(NS(=O)(=O)c2cc(C(=O)Nc3cccc(N(C)S(C)(=O)=O)c3)ccc2C)c(C)c1,8.69% (inactive)
2,Cc1ccc(NS(=O)(=O)c2cc(NC(=O)c3cc4c(s3)CCCC4)ccc2C)c(C)c1,6.18% (inactive)
3,CS(=O)(=O)N1CCCC(C(=O)NCCN2CCC(Cc3ccccc3)CC2)C1 (stereo not drawn),3.9% (inactive)
4,CCN(CC)C(=O)C(=O)c1ccn(-c2c(C)csc2C(=O)OC)c1,10.3% (inactive)
5,COc1cccc(/C=C(\C#N)C(=O)NC2CCS(=O)(=O)C2)c1 (stereo not drawn),-1.08% (inactive)
6,Fc1ccc(C2C3=C(Nc4ncnn42)c2ccccc2OC3c2ccncc2)cc1 (stereo not drawn),1.81% (inactive)
7,Brc1ccc(C2C3=C(Nc4ncnn42)c2ccccc2OC3c2ccncc2)cc1 (stereo not drawn),3.46% (inactive)
8,Cc1ccc(C2c3c(oc4ccccc4c3=O)C(=O)N2c2nncs2)cc1 (stereo not drawn),-7.54% (inactive)
9,COc1ccc(CCNC(=O)c2cc(-c3ccccc3OC)on2)cc1OC,-17.8% (inactive)
10,O=S1(=O)CCC(=Nc2ccc(Cl)cc2)c2ccsc21,3.58% (inactive)
11,COc1ccc(C(=O)O/N=C2\CCS(=O)(=O)c3sccc32)cc1,-3.81% (inactive)
12,COc1ccc(Cl)cc1S(=O)(=O)Oc1ccc(NC(C)=O)cc1,-3.14% (inactive)
13,C=CCNc1nc(SC)nc2ccsc12,19.7% (inactive)
14,C=CCSc1nc(NC)c2sccc2n1,64.3% (inactive)
15,Cc1oc(C)c(C(=O)O)c1COc1ccc(C(=O)O)cc1,-4.93% (inactive)
16,CN(C)c1oc(COc2ccc(F)cc2)nc1C#N,0.53% (inactive)
17,COc1ccccc1NC(=O)COC(=O)[C@@H]1CCCN1C(=O)c1cccs1,2.35% (inactive)
18,COc1ccc(CCNC(=O)CSc2cn(Cc3ccccc3)c3ccccc23)cc1OC,0.69% (inactive)
19,CCOC(=O)CSc1nnc(-c2ccc(S(=O)(=O)N3CCOCC3)cc2)n1-c1ccccc1,14.9% (inactive)
20,CC1CCCCN1CC(=O)Nc1ccc(N2CCCCCC2)cc1 (stereo not drawn),7.03% (inactive)
21,O=C(CNCC1CCCCC1)Nc1ccc(N2CCCCC2)cc1,5.47% (inactive)
22,O=[N+]([O-])c1ccc(Sc2nnnn2-c2ccccc2)c(Cl)c1,-0.26% (inactive)
23,O=[N+]([O-])c1ccc(Sc2ccccc2)nc1,1.27% (inactive)
